# Screening results (PubChem)
# TSHR antag: antagonists of human thyroid stimulating hormone receptor; actives 0.2% (n = 330,000); P16473; TSHR-expressing cells, TSH-stimulated cAMP HTRF, 2 h; stronger effect = lower value; activity change, negative = inhibition, % at 11.5 µM;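 active = activity change below a set negative limit, meaning inhibition stronger than a set level, cut at about -70% in these data; inconclusive = activity change between two set negative limits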; also: % is scaled to controls: 0 for no effect and ±100 for the full control effect
#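 Antagonism was scored as loss of TSH-driven cAMP in TSHR cells, stimulated with 4nM TSH (EC80) for 2 hours at 37 deg C and detected by homogeneous HTRF competition immunoassay.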
# PKM2 activator: activators of human pyruvate kinase M2. actives 0.34% (n = 260,000). purified PKM2, Kinase-Glo ATP luminescence, activation; response scale: 0% is enzyme alone, no compound. P14618. AID 1631. Potency, µM (top dose mostly 57.5 µM), for inactives: at the top dose activation, hits mostly activators; also: potency is read from the fitted curve at half-maximal effect; % is scaled to controls: 0 for no effect and ±100 for the full control effect; nearly all actives have a fitted effect of over 55% in size
# Target sequence (P14618 whole entry, looked up): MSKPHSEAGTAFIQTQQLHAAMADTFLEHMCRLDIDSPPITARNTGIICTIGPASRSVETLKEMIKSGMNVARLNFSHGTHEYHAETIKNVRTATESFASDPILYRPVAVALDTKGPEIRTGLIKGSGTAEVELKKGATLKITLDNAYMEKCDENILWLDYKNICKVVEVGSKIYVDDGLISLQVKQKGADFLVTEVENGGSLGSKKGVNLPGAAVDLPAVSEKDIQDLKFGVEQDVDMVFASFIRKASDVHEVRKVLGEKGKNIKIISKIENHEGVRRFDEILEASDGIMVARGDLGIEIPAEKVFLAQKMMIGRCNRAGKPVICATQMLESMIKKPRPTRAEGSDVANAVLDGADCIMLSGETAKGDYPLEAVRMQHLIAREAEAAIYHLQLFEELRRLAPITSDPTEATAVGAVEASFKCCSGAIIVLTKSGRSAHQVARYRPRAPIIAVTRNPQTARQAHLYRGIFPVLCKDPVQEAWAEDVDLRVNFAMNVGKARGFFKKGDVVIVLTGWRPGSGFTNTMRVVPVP
#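 Purified hPK-M2 (>95%) run at intermediate activity with 0.1 mM ADP and 0.5 mM PEP in 50 mM imidazole pH 7.2, KCl, MgCl2; 1 h room temperature. ATP formed read by Kinase-Glo luminescence; normalized to uninhibited and no-enzyme controls.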
# TCR activator: activates T cell receptor signaling | primary human leukocytes, anti-CD3, IL-2 HTRF, 48 h | Potency, µM (top dose mostly 9.22 µM), inactives show top-dose activation of IL-2 secretion, most hits filed as activators | 330,000 tested, under 10 active; also: % of control where 0% means no effect
#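 Readout: HTRF IL-2, Eu-cryptate/d2 antibody pair, 320nm excitation, 665nm emission. Stimulus: a-CD3 beads, no co-stimulation. Cells: primary human leukocytes. Exposure: 48 hr with compound.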
# uPA surface inh: inhibitors of cell surface uPA generation. cell surface uPA generation assay, qHTS. Potency, µM (top dose mostly 38.3 µM), without a hit: at the highest dose activity change, negative = inhibition, most hits filed as inhibitors. actives 0.31% (n = 330,000). AID 540303; active = well fitted inhibition curve with a large enough effect; inconclusive = small, poorly fitted or top-dose-only effect; inactive = no such curve, though single readings can be large or run the other way; tested in mouse RAW 264.7 cells; also: potency is read from the fitted curve at half-maximal effect; % is scaled to controls: 0 for no effect and ±100 for the full control effect; nearly all actives have a fitted effect of over 55% in size
# Active calls of the source: *; ? = inconclusive; / = no result given; [ ] = another dose, or the depositor's remark. This is a sample that favours compounds with a hit; in the whole collection about 0.75% have one here. Unless noted, calls follow the shape of the dose curve; as a rule, active = well fitted curve in the direction sought with a large enough effect; inconclusive = small, poorly fitted or top-dose-only effect, or another doubt; inactive = no such curve, though single readings can be large; an effect the other way counts as inactive or inconclusive.
SMILES,TSHR antag,PKM2 activator,TCR activator,uPA surface inh
Cc1cc(C)cc(C(=O)NC(CC(N)=O)c2ccc(NCCN3CCCC3)c([N+](=O)[O-])c2)c1 (stereo not drawn),-89.5*,2.6%,-3.2%,13.5%
O=C(Nc1ccncc1)C1CCN(S(=O)(=O)c2ccc(Cl)c(C(F)(F)F)c2)CC1,3.7,/,10.9%,11.2µM*
O=C(NC1CCCCC1)c1n[nH]c2c1CCCCC2,11.9,/,-2.9%,3.16µM*
CCC(=O)N1CCN(c2nc3ccc(Br)cc3s2)CC1,-22.5,/,13.2%,-4.0%
O=C(Nc1cccc(C(F)(F)F)c1)c1ccc(Cn2cc(Br)cn2)o1,-22.4,15.4%,-0.5%,0.0%
CN(Cc1ccc(Cl)cc1Cl)C(=O)CNC(=O)c1ccc2c(c1)OCO2,2.5,/,-1.7%,0.3%
CCCN1C(=O)S/C(=C\c2ccc(N3CCOCC3)o2)C1=O,-27.1,3.55µM*,-5.2%,-17.7%
CC(=O)c1cccc(NC(=O)c2ccc3c(c2)CCCC3)c1,-130.6*,/,0.0%,?
CCOc1cc(N2CCOCC2)c(OCC)cc1NC(=O)c1ccc(S(C)(=O)=O)cc1,-7.7,2.6%,0.9%,-4.6%
O=C(Nc1nnc(SCc2ccc(F)cc2)s1)C1CC(=O)N(Cc2ccccc2)C1 (stereo not drawn),0.7,12.6µM*,-2.8%[46.1 µM],2.7%
Cc1nn(C)c(Sc2ccccc2N)c1[N+](=O)[O-],-5.0,11.2µM*,-2.5%,-27.8%
COc1ccc(-c2csc(NC(=O)c3c(OC)cccc3OC)n2)cc1,-7.3,-0.6%[11.5 µM],/,-1.4%
O=[N+]([O-])c1c(Nc2ccccc2O)cc(Cl)c2nonc12,-76.5*,3.1%,-1.8%,-8.1%
COc1ccc(CNC(=O)N2CCN(S(=O)(=O)c3ccc(C)cc3C)CC2)cc1,-6.3,4.47µM*,4.6%,0.4%
Cc1ccc(S(=O)(=O)N2CCN(C(=O)CCn3nc(C)c(C)c3C)CC2)cc1,6.7,14.1µM*,1.4%,-2.2%
O=C(c1ccc(CN2CCOCC2)cc1)N1CCN(c2cccc(Cl)c2)CC1,1.1,-2.1%,2.3%,-0.2%
COc1ccc([C@H]2CC(=O)C=C(c3cc(C)ccc3OC)C2)cc1,45.6,/,1.5%,10µM*
O=[N+]([O-])c1ccc2nc(SCc3cn4ccccc4n3)[nH]c2c1,-0.3,4.6%,4.8%[46.1 µM],1.7%
Cn1c2ccccc2c(=O)c2cc(C#CC3(O)CCCCC3)ccc21,10.7,-6.9%,-4.6%,1.26µM*
CCc1ccccc1NC(=O)Cn1nnc(C(=O)NCc2cccc(OC)c2)c1N,4.5,-6.9%[0.46 µM],1.7%,3.98µM*
Nn1c(SCC(=O)Nc2nccs2)nnc1C1CC1,16.5,4.5%,0.1%,5.2%
CCC(C)Sc1cccc(-c2nc3ccc(C)cn3c2NCc2ccccc2)c1 (stereo not drawn),-78.8*,/,-1.9%,?
CCOc1ccc2c(c1)sc1nc(C(=O)OC)cc(=O)n12,/,/,-1.3%,1.8%
COc1ccc(C(=O)NC2=Nc3ccccc3N=C(C)C2c2ccccc2)cc1 (stereo not drawn),11.4,-2.1%,1.7%,1.8%
COc1ccc(S(=O)(=O)Nc2ccccc2C(=O)Nc2nc(-c3ccc(F)cc3)cs2)cc1OC,-88.3*,-0.6%,-6.7%[46.1 µM],-2.2%
SMILES,TSHR antag,PKM2 activator,TCR activator,uPA surface inh
Cc1cc(NC(=O)CSc2nc3c(cc2C#N)CCC3)no1,1.8,2.51µM*,-3.5%,-5.0%
O=C(Nc1ccc(Cl)cc1)[C@@H]1[C@@H]2C(=O)N(c3ccc4ccccc4c3)C(=O)[C@@H]2[C@H]2C=CC=NN21,-7.6,?,-11.7%,3.3%
CS(=O)c1nc(-c2ccc(Br)cc2)cc(-c2ccccc2)c1C#N (stereo not drawn),-73.4*,0.8%,-3.0%,?
COc1ccc(NC(=O)C2=CN3CCS(=O)(=O)N=C3C=C2)c(OC)c1,-3.5,/,-1.4%,11.6%
NC(=O)C1CCN(c2nc(-c3ccccc3)cs2)CC1,1.5,/,/,/
CC(C)c1cc(NC(=O)CCl)on1,-10.0,-0.3%,-1.3%,6.31µM*
O=C1NC(=S)SC1=C1CCCCCC1,-80.8*,2.0%,-5.7%,-6.7%
O=C(CSc1c2c(nc3ccc(Cl)cc13)CCCC2)NCCCN1CCOCC1,6.0,-2.4%,-2.8%,8.91µM*
CCOc1ccc2c(c1)s/c(=N\S(=O)(=O)c1ccc(OC)cc1)n2C(F)F,/,1.58µM*,-4.1%,0.0%
CCN1C(=O)c2ccccc2Sc2ccc(C(=O)NCCCN3CCOCC3)cc21,-10.4,4.4%,-3.0%,-3.4%
Cn1ncc(S(=O)(=O)Cc2ccccc2)c(Cl)c1=O,7.8,14.6%,0.5%,1.2%
